Screens from PubChem BioAssay.
KCNH2 WT inh = inhibitors of human wildtype KCNH2 potassium channel; U2OS, BacMam KCNH2, thallium flux FluxOr; hits give low values; activity change, % at 1.84 µM; actives 0.37% (n = 340,000);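 active = maximum activity change below -70%; inconclusive = maximum activity change between -70% and -50%; inactive = maximum activity change above -50%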; note: % is set by controls: 0 for no effect and ±100 for the full control effect
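U2OS cells were transduced with wild-type KCNH2 virus (2.03 x 10^8 / mL) for 4 h at room temperature, then cultured overnight at 37 C. Thallium flux was read with FluxOr dye. Rate constants were normalized to DMSO controls.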
S-ASM inh = inhibitors of human secretory acid sphingomyelinase; placental ASM, HMU-PC fluorogenic substrate, 60 min; P17405; actives 0.006% (n = 340,000); Potency, µM (doses to about 57.5 µM), inactives show at the top dose activity change, negative = inhibition, actives largely listed as inhibitors; note: potency is the fitted concentration of half-maximal effect
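qHTS format. ASM enzyme prepared from human placenta hydrolyses the fluorogenic substrate HMU-PC0 (9 uM final) over 60 min at 37 °C after a 10 min compound preincubation.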
p53 reactivation = restores transcriptional activity of mutant p53; H1299 p53-A138V BP100-luciferase reporter, luminescence, 24 h; Potency, µM (highest dose often 92.2 µM), for the others: at the highest dose activity change, positive = activation, most hits filed as activators; actives 0.063% (n = 320,000); note: potency is the fitted concentration of half-maximal effect; % of control where 0% means no effect; nearly all actives have a fitted effect of over 45% in size
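p53-null H1299 cells stably carrying temperature-sensitive p53-A138V and a BP100-luciferase reporter were pinned with compounds (4-point, 1:5 series) and held 24 hrs at 37 deg C. Luminescence was read 10 min after detection reagent.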
KCNH2 3.1 block = blocks the human KCNH2 3.1 channel isoform. AID 720553. actives 0.95% (n = 340,000). U2OS KCNH2 3.1, thallium flux FluxOr; hits give low values. activity change, % (tested at about 1.8 µM);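 active = maximum activity change below -70%; inconclusive = maximum activity change from -70% to -50%; inactive = maximum activity change above -50%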;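 note: thallium influx rate constant from kinetic fluorescence after stimulation buffer; % is set by controls: 0 for no effect and ±100 for the full control effect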
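FluxOr-based Tl+ influx in U2OS cells transduced with KCNH2 3.1 virus; rate constants normalized to DMSO controls.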
uPA generation = inhibitors of cell surface uPA generation | AID 540303 | actives 0.31% (n = 330,000) | cell surface uPA generation assay, qHTS | Potency, µM (highest dose often 38.3 µM), for inactives: top-dose activity change, negative = inhibition, actives largely listed as inhibitors; active = well fitted inhibition curve with a large enough effect; inconclusive = small, poorly fitted or top-dose-only effect; inactive = no such curve, though single readings can be large or run the other way; tested in mouse RAW 264.7 cells; note: potency is the fitted concentration of half-maximal effect; % is set by controls: 0 for no effect and ±100 for the full control effect; nearly all actives have a fitted effect of over 55% in size
Mm-Cpn inhibitor = M. maripaludis TRiC chaperonin inhibition | Potency, µM (highest dose often 76.9 µM), for inactives: top-dose activity, negative = inhibition, most hits filed as inhibitors | purified Mm-Cpn ATPase, ADP Transcreener TR-FRET | AID 504842 | actives 0.031% (n = 330,000); note: potency is the fitted concentration of half-maximal effect; % is set by controls: 0 for no effect and ±100 for the full control effect; nearly all actives have a fitted effect of over 80% in size
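Purified archaeal chaperonin (25 nM final) was preincubated with compound for 10 min at 37°C, then ATP (10 uM final) was added for 30 min at 37°C in Tris pH 7.4/KCl/MgCl2/DTT buffer. ADP was quantified by HTRF Transcreener TR-FRET.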
Starred values were filed as active, the others as inactive; ? = inconclusive; . = no result given. The list is not random: actives were taken first. Their share in the collection is about 1.4%. Unless noted, calls come from the whole dose curve; as a rule, active = well fitted curve in the direction sought with a large enough effect; inconclusive = small, poorly fitted or top-dose-only effect, or another doubt; inactive = no such curve, though single readings can be large; an effect the other way counts as inactive or inconclusive.

SMILES	KCNH2 WT inh	S-ASM inh	p53 reactivation	KCNH2 3.1 block	uPA generation	Mm-Cpn inhibitor
COc1ccc(CNC(=O)CN(C)Cc2ccc(SC)cc2)cc1	-9.1	6.8%	2.0%	-77.9*	0.8%	1.1%
CCc1ccc(N=c2c([N+](=O)[O-])nn(-c3ccccc3)n2O)cc1	-14.9	-4.9%	39.8µM*	-10.8	.	-0.1%
Fc1ccc(N2CCN(c3ccc4c(C(F)(F)F)cc(C(F)(F)F)nc4n3)CC2)cc1	1.1	1.6%	-0.8%	-18.6	0.5%	-0.5%
CCc1ccccc1NC(=O)Cn1nc(C(F)(F)F)cc1C1CC1	-5.0	2.5%	-5.4%	-78.1*	.	1.0%
Nc1ccc2ncccc2c1	2.0	10.8%	14.4%	-117.8*	.	-0.3%
CC(C)c1ccc(NC(=O)CSc2n[nH]c(=O)n2Cc2ccco2)cc1	-1.5	2.2%	-3.1%	-88.2*	-6.0%	-4.5%
CC(C)OCC(O)CN1CCC(Cc2ccccc2)CC1 (stereo not given)	32.7	2.5%	9.6%	1.8	5.2%	3.1%
O=C(NC1CCCc2ccccc21)c1cc(F)cc(F)c1 (stereo not given)	2.9	-1.1%	-2.8%	3.7	-0.7%	-1.2%
Cc1cc(/C=C\c2ccccc2)nc2ccccc12	-28.0	-0.4%	22.0%	-188.7*	?	1.6%
COc1ccc(-c2cc(C(=O)Nc3cnn(Cc4ccccc4C)c3)no2)cc1OC	-248.0*	-7.1%	6.0%	-14.4	.	1.4%
CCCn1c(SCC(=O)N2CCCC2=O)nc2ccccc2c1=O	-8.7	6.9%	1.1%	11.1	6.2%	0.9%
COc1ccc(CCN(C)C2CCCN(S(C)(=O)=O)C2)cc1OC (stereo not given)	8.2	-5.2%	.	-10.7	2.5%	0.2%
COc1cccc(C(=O)NCC(=O)OCC(=O)NC2CCCCC2)c1	5.0	3.9%	2.1%	13.5	-6.1%	-1.5%
Cc1[nH]c2ccc(C(=O)OC(C)C(=O)NC3(C#N)CCCCC3)cc2c1C (stereo not given)	3.6	-3.2%	-1.2%	-43.2	-1.1%	-0.6%
CN(Cc1cccc(Cl)c1Cl)C(=O)c1ccccc1SCC(=O)N1CCCC1	-1.0	-2.3%	.	-18.6	-4.1%	.
O=C(NCCc1ccncc1)Nc1ccc(Cl)c(Cl)c1	-13.5	-1.3%	-7.3%	-82.1*	5.7%	1.3%
CCOc1cc(/C=N/NC(=O)c2ccccc2-n2cccc2)ccc1O	0.6	1.4%	-4.8%	4.7	11.2µM*	-3.3%
Cc1ccc(C(=O)N/C(=C\c2ccc(Cl)cc2)C(=O)NCCCN2CCOCC2)cc1	-140.6*	-0.3%	-13.1%	-103.2*	-4.2%	-3.6%
O=C(NCCCN1CCCC1)c1cc(Sc2ccc(F)cc2)nc2ccccc12	41.9	-0.3%	5.5%	-77.6*	-5.9%	-2.3%
C/C(=N\NC(=O)c1c(Br)c(C)nn1C)c1cccc(NC(=O)c2ccccc2C)c1	1.7	0.2%	0.4%	-10.6	-3.2%	0.7%
Cc1oc(-c2ccc(Cl)cc2)nc1CN1CCC(C(=O)NCc2cccs2)CC1	13.4	-0.5%	2.6%	-46.5	-8.2%	-1.2%
COc1cc(/C=C/C(=O)OCC(=O)N2CCCC2)cc(OC)c1OC	20.4	7.0%	-5.5%	11.2	-0.5%	0.2%
COc1cccc(COC(=O)C2CC(=O)N(Cc3ccccc3)C2)c1OC (stereo not given)	4.5	.	.	0.5	.	.
COc1ccc(CNC(=O)CN2C(=O)NC3(CCCc4sccc43)C2=O)cc1OC (stereo not given)	2.0	5.0%	-2.2%	3.3	-0.8%	-0.3%
O=c1[nH]c(=S)c2[nH]c(=S)n(-c3ccccc3)c2[nH]1	2.3	40.3%	.	10.4	3.1%	.
CC1CCCCC1NC(=O)c1c(O)nc2ccccn2c1=O (stereo not given)	2.1	1.6%	-1.7%	0.2	-3.1%	-1.5%
